# Source: PubChem BioAssay
# “And” between values parts separate entries of the source, which are not always exact repeats. Identical values can stand only once. Records with an inconclusive call do not appear. The source made the active and inactive calls. Unless noted, cut-off not given; nearly all actives show AC50 up to about 26 µM.
# Tests used:
# [1] = viability loss in pontine glioma line – cell-based, SU-DIPG-XVII, MIPE5.0, CellTiter-Glo, qHTS, dose response (AID 1347060); conditions: CellTiter-Glo ATP luminescence;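 on AC50: cells exposed to compound for 48 hours before viability readout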
# [2] = viability loss in pontine glioma line – cell-based, SU-DIPG-XIII, MIPE4.0, CellTiter-Glo, qHTS, dose response (AID 1347061; cut-off not given, nearly all actives have AC50 up to about 37 µM;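 further: cells exposed to compound for 48 hours before readout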); conditions: CellTiter-Glo ATP luminescence
# [3] = viability loss in pontine glioma line – cell-based, JHH-DIPG-1, MIPE4.0, CellTiter-Glo, qHTS, dose response (AID 1347062; cut-off not given, nearly all actives have AC50 up to about 27 µM;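 on AC50: cells exposed to compound for two days before readout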); conditions: JHH-DIPG-1 viability, CellTiter-Glo ATP luminescence
# [4] = viability loss in pontine glioma line – cell-based, SU-DIPG-IV, MIPE4.0, CellTiter-Glo, qHTS, dose response (AID 1347063; cut-off not given, nearly all actives have AC50 up to about 30 µM;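 further: compound exposure lasted 48 hours before the viability readout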); conditions: CellTiter-Glo ATP luminescence
# [5] = viability loss in pontine glioma line – cell-based, SU-DIPG-XIII, MIPE5.0, CellTiter-Glo, qHTS, dose response (AID 1347064; cut-off not given, nearly all actives have AC50 up to about 23 µM;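 on AC50: cells exposed to compound for 48 hours before the viability read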); conditions: CellTiter-Glo ATP luminescence
# [6] = viability loss in pontine glioma line – cell-based, SU-DIPG-XXV, MIPE5.0, CellTiter-Glo, qHTS, dose response (AID 1347065); conditions: CellTiter-Glo ATP luminescence;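 further: cells exposed to compound for 48 hours before ATP readout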
# [7] = growth inhibition of DIPG cells – cell-based, MIPE4.0 library, CellTiter-Glo luminescence, qHTS (AID 1347066; cut-off not given, nearly all actives have AC50 up to about 30 µM;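 further: cells exposed to compound for 48 hours before readout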); conditions: SU-DIPG-VI viability, CellTiter-Glo ATP luminescence
# [8] = JHH-DIPG-1 glioma cell viability, MIPE5.0 library, CellTiter-Glo luminescence, qHTS (AID 1347067); conditions: JHH-DIPG-1 glioma viability, CellTiter-Glo ATP luminescence;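 further: cells exposed to compound for 48 hours before readout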
# [9] = growth inhibition of DIPG cells – cell-based, MIPE5.0 library, qHTS (AID 1347068; cut-off not given, nearly all actives have IC50 up to about 30 µM;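 on IC50: cells exposed to compound for 48 hours before viability readout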); conditions: SU-DIPG-XXV viability
# [10] = viability loss with induced miR-34 in A549 – imaging, A549 dox-inducible miR-34, nuclei and caspase counts, primary screen (AID 1347080;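 active means compounds whose cell count with miR-34 switched on is under 0.7 times the count with it off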); conditions: A549 miR-34 inducible, Hoechst nuclei count, 48 h
# [11] = MELAS cybrid and Rieske KO viability enhancers – cell-based, MELAS cybrids, Rieske KO mouse fibroblasts, CellTiter-Glo, primary screen (AID 1508586;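 active means mean z-score across replicates of 1.96 or higher in either the MELAS or the Rieske mutant cell line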;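 further: z relative to plate mean and SD of compound and empty wells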); conditions: low glucose
# [12] = compounds altering circadian rhythm period length – cell-based, LOPAC library, luminescence reporter (AID 2774; call rule not given here;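 further: values are relative to mean of DMSO wells on each plate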); conditions: circadian reporter cells, at 7 µM, actives lie on both sides
# [13] = system: Hepatitis C virus NS3 helicase; test: blockers of NS3h binding to ssDNA – biochemical, fluorescence polarization, LOPAC1280 library, primary screen (AID 687035; in the data active means inhibition above about 37%); conditions: Purified HCV NS3 helicase, Cy5-dT15 ssDNA binding fluorescence polarization; stronger effect = higher value; concentration not given here
# [14] = compounds altering Cy5-DNA-NS3h complex signal – biochemical, LOPAC1280, artefact control for HCV NS3 helicase inhibitor project (AID 687037; call rule not given here); conditions: Cy5-DNA-NS3h complex fluorescence interference counterscreen
# [15] = system: Aerobactin synthetase IucA (Klebsiella pneumoniae, hypervirulent); test: biochemical IucA inhibition screen of LOPAC library by absorbance (AID 1346212; call rule not given here;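 further: 100% = no compound wells and 0% = no enzyme wells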); conditions: IucA enzyme assay, absorbance (OD) readout; stronger effect = lower value;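 tested at 8 µM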
# [16] = liver-stage malaria parasite load reduction – cell-based, known kinase inhibitor set, luminescence, hepatoma host viability (AID 624392; call rule not given here;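 further: infected cells incubated roughly two days before readout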); conditions: Plasmodium liver stage in hepatoma cells, luciferase luminescence, concentration not given here; liver cell % of control: measured here: host liver cell viability; parasite % of control: stronger effect = lower value
# [17] = compounds altering HSF1 focus formation in cells – imaging, Selleck Cancer Library (AID 1347162; in the data active means plate-normalised HSF1 focus index below about 0.46); conditions: human cells, HSF1 nuclear foci imaging, at 10 µM; SSMD: measured here: HSF1 foci SSMD mean; cell count: measured here: cell number; plate-normalised HSF1 focus index: stronger effect = lower value
# [18] = stronger effect = lower value, cell number ratio, induced over uninduced
# [19] = measured here: relative caspase fold change +Dox/-Dox
# [20] = measured here: total cells with miR-34 induction, stronger effect = lower value
# [21] = measured here: total cells without miR-34 induction
# [22] = MELAS cybrid survival, CellTiter-Glo 48 h, stronger effect = higher value
# [23] = Rieske KO mouse fibroblast survival, CellTiter-Glo 72 h
structure (smiles),measurement,setting,value
CCc1c(C(=O)C(N)=O)c2c(OCC(=O)O)cccc2n1Cc1ccccc1,outcome,[1],inactive
same,outcome,[2],inactive
same,outcome,[3],inactive
same,outcome,[4],inactive
same,outcome,[5],inactive
same,outcome,[6],inactive
same,outcome,[7],inactive
same,outcome,[8],inactive
same,outcome,[9],inactive
same,fold change,[10]; [18],0.89 (inactive)
same,fold change,[10]; [19],1.11
same,cell count,[10]; [20],7750
same,cell count,[10]; [21],8710
same,z-score,[11]; [22],-0.413 (inactive)
same,z-score,[11]; [23],0.396
CC(C)[C@H]1C(=O)N[C@H](CO)Cc2c[nH]c3cccc(c23)N1C,outcome,[1],inactive
same,outcome,[2],inactive
same,outcome,[7],inactive
same,outcome,[9],inactive
CC12CCC3C(CCC4=C(O)C(=O)CCC43C)C1CCC2=O (stereo not given),period change,[12],-0.08 h (inactive)
same,inhibition,[13],-3% (inactive)
same,fluorescence ratio (interference),[14],1 (inactive)
same,remaining activity,[15],113% (inactive)
C[C@]12COC(=O)C[C@@H]1CC[C@@H]1[C@@H]2CC[C@@]2(C)[C@H]1CC[C@]2(C)O,outcome,[1],inactive
same,outcome,[2],inactive
same,outcome,[3],inactive
same,outcome,[4],inactive
same,outcome,[5],inactive
same,outcome,[7],inactive
same,outcome,[8],inactive
same,outcome,[9],inactive
same,z-score,[11]; [22],0.293 (inactive)
same,z-score,[11]; [23],0.228
Cc1ccccc1-n1c(Cn2cnc3c(N)ncnc32)nc2cccc(C)c2c1=O,liver cell % of control,[16],91.8% and 81.8% and 99.4%
same,parasite % of control,[16],49.6% (inactive) and 56.6% (inactive) and 61.4% (inactive)
same,outcome,[1],inactive
same,AC50,[2],4.18 µM (active)
same,AC50,[3],1.32 µM (active)
same,AC50,[4],0.105 µM (active)
same,outcome,[5],inactive
same,outcome,[6],inactive
same,AC50,[7],0.743 µM (active)
same,outcome,[8],inactive
same,outcome,[9],inactive
same,SSMD,[17],2.3
same,cell count,[17],6650
same,plate-normalised HSF1 focus index,[17],1.12 (inactive)
O=C(O)C(=O)c1cn(Cc2ccccc2)c2ccc(-c3ccc(OC(F)(F)F)cc3)cc12,outcome,[1],inactive
same,outcome,[2],inactive
same,outcome,[3],inactive
same,outcome,[4],inactive
same,outcome,[6],inactive
same,outcome,[7],inactive
same,outcome,[8],inactive
same,outcome,[9],inactive
COCC1(CO)C(=O)C2CCN1CC2 (stereo not given),AC50,[1],23.5 µM (active)
same,AC50,[2],20.9 µM (active)
same,AC50,[3],20.9 µM (active)
same,AC50,[4],18.7 µM (active)
same,AC50,[5],8330 nM (active)
same,AC50,[6],16600 nM (active)
same,AC50,[8],10500 nM (active)
same,outcome,[9],inactive
C/C(=C\c1csc(C)n1)[C@@H]1C[C@@H]2O[C@@H]2CCC[C@H](C)[C@H](O)[C@@H](C)C(=O)C(C)(C)[C@@H](O)CC(=O)O1,AC50,[1],0.00662 µM (active)
same,outcome,[2],inactive
same,outcome,[5],inactive
same,AC50,[6],9.34 nM (active)
same,outcome,[7],inactive
N=c1c2c(-c3ccccc3)c(-c3ccccc3)n(Cc3ccccc3)c2ncn1C1CCC(O)CC1 (stereo not given),AC50,[1],18.6 µM (active)
same,outcome,[2],inactive
same,AC50,[4],8.33 µM (active)
same,AC50,[5],16600 nM (active)
same,AC50,[6],20900 nM (active)
same,IC50,[9],18.6 µM (active)
COc1cc2cc(c1Cl)N(C)C(=O)C[C@H](OC(=O)C(C)C)[C@]1(C)O[C@@H]1[C@H](C)[C@@H]1C[C@@](O)(NC(=O)O1)[C@H](OC)/C=C/C=C(\C)C2,outcome,[1],inactive
same,outcome,[2],inactive
same,outcome,[3],inactive
same,outcome,[4],inactive
same,AC50,[5],33.2 nM (active)
same,AC50,[6],6.62 nM (active)
same,outcome,[7],inactive
same,AC50,[8],7.42 nM (active)
CSCC[C@@H](NC(=O)[C@@H](Cc1ccccc1)NC(=O)CNC(=O)CNC(=O)[C@@H](N)Cc1ccc(O)cc1)C(=O)O,outcome,[1],inactive
same,outcome,[2],inactive
same,outcome,[3],inactive
same,outcome,[4],inactive
same,outcome,[5],inactive
same,outcome,[6],inactive
same,outcome,[8],inactive
same,outcome,[9],inactive
COc1ccc2c(c1)[C@@]13CCCC[C@H]1[C@@H](C2)NCC3,period change,[12],-0.085 h (inactive)
same,inhibition,[13],-5% (inactive)
same,fluorescence ratio (interference),[14],1 (inactive)
same,remaining activity,[15],108% (inactive)
CCOP(=O)(OCC)C(C)NC(=O)N(CCCl)N=O (stereo not given),outcome,[1],inactive
same,outcome,[2],inactive
same,outcome,[3],inactive
same,outcome,[5],inactive
same,outcome,[6],inactive
same,outcome,[7],inactive
same,outcome,[8],inactive
same,outcome,[9],inactive
Cc1[nH]nc2ccc(-c3cncc(OC[C@@H](N)Cc4c[nH]c5ccccc45)c3)cc12,AC50,[1],0.833 µM (active)
same,AC50,[2],4.69 µM (active)
same,AC50,[3],0.59 µM (active)
same,AC50,[4],3.72 µM (active)
same,AC50,[5],742 nM (active)
same,AC50,[6],742 nM (active)
same,AC50,[7],14.8 µM (active)
same,AC50,[8],525 nM (active)
same,IC50,[9],1.86 µM (active)
CC(C)(O)/C=C\C(=O)[C@](C)(O)[C@H]1[C@H](O)C[C@]2(C)[C@@H]3CC=C4[C@@H](C=C(O)C(=O)C4(C)C)[C@]3(C)C(=O)C[C@@]12C,AC50,[1],0.0661 µM (active)
same,AC50,[2],18.7 µM (active)
same,AC50,[3],0.105 µM (active)
same,AC50,[4],0.0296 µM (active)
same,AC50,[5],52.5 nM (active)
same,AC50,[6],29.5 nM (active)
same,AC50,[7],8.33 µM (active)
same,AC50,[8],52.5 nM (active)
same,IC50,[9],0.148 µM (active)
CC(=O)O[C@@]12CO[C@@H]1C[C@H](O)[C@@]1(C)C(=O)[C@H](O)C3=C(C)[C@@H](O)C[C@@](O)([C@@H](OC(=O)c4ccccc4)[C@H]21)C3(C)C,AC50,[1],23.5 µM (active)
same,outcome,[2],inactive
same,outcome,[7],inactive
same,outcome,[8],inactive
same,outcome,[9],inactive
CN[C@@H]1Cc2cccc3[nH]c(=O)n(c23)C1,outcome,[1],inactive
same,outcome,[2],inactive
same,outcome,[3],inactive
same,outcome,[5],inactive
same,outcome,[6],inactive
same,outcome,[7],inactive
same,outcome,[8],inactive
same,outcome,[9],inactive
Cc1ccccc1-n1c(Cn2ncc3c(N)ncnc32)nc2cccc(C)c2c1=O,outcome,[1],inactive
same,outcome,[2],inactive
same,outcome,[5],inactive
same,outcome,[6],inactive
same,outcome,[8],inactive
same,outcome,[9],inactive
same,fold change,[10]; [18],0.903 (inactive)
same,fold change,[10]; [19],0.968
same,cell count,[10]; [20],8570
same,cell count,[10]; [21],9490
same,z-score,[11]; [22],-0.332 (inactive)
same,z-score,[11]; [23],0.957
